Results on 40 compounds are retold here after PubChem BioAssay (NCI).

Compounds without any hit were thinned out: in the full panel of roughly 83,000, 20% have a hit.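 Compound tested at a single concentration for 48 hours in 96-well plates; a percent growth value below 10 was scored as active.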 Activity calls are given as the source filed them.

In the assay the test system is HCC-2998 colon. In words: NCI-60 one-dose screen, 48 h (100 = growth as untreated, 0 = no growth, -100 = all killed). The following applies: 10 µM. How it is done: Growth inhibition of the HCC-2998 human tumor cell line is measured as a screen for anti-cancer activity. Cells are grown in 96 well plates and exposed to the test compound for 48 hours. Compounds are tested at a single concentration, which is 10^-5 M for most compounds. The reported endpoint is percent growth (GI% or GIPRCNT), where numbers from 0 - 100% represent growth inhibition, and numbers from -100% - 0 represent cell death. For example, a value of 40 represents 60% growth inhibition. A value of 0 means no net growth occurred over the course of the experiment. A value of -40 indicates 40% of cells at the beginning of the experiment died by the end of the experiment. A value of -100 means all cells are dead at the end of the experiment.
NCI-60 Human Tumor Cell Lines Screen was performed using the standard one-dose NCI protocol, which is described in more detail at https://dtp.cancer.gov/discovery_development/nci-60/default.htm.
Compounds with GIPRCNT values below 10 were considered active. Activity score was based on GIPRCNT using the following formula: […]
Score is 0 for GIPRCNT values of 100 or above, 50 for GIPRCNT values of 0, and 100 for GIPRCNT values of -100.
For `CCc1nc(N)nc(N)c1-c1ccc(Cl)cc1`, the growth is 75.9% (inactive). The value for `CC(C)CCCC(=O)O` was 103% (inactive); that for `CCCCC(CC)COC(C)=O` (stereo not given) was 105% (inactive); that for `COc1cc2nn(-c3ccccc3N)nc2cc1OC` was 95.8% (inactive).

For the compound `O=[N+]([O-])c1ccc(O)c(S(=O)(=O)O)c1`, the growth was 112% (inactive). To `CCN(CC)CCCC(C)Nc1ccnc(/C=C/c2ccc(Cl)cc2)c1` (stereo not given) belongs -23.6% (active).

As to `O=C(/C=C/C(=O)c1ccccc1)c1ccccc1`, the growth was 107% (inactive). The value for `CC(C)=C(NC(=O)c1ccccc1)C(=O)O` was 101% (inactive); that for `CC(=O)OC1CC2C(C)(C)OC3CC(=O)OCC32C2CCC3(C)C(=CCC3c3ccoc3)C12C` (stereo not given) was 80.7% (inactive); that for `NCCCN` was 112% (inactive). Consider `Oc1ccc(Cc2ccccc2)c2cccnc12`, for which the growth is 26.2% (inactive). To `O=S(=O)(O)c1ccc(O)c2ccccc12` belongs 114% (inactive). For `CC1(C(=O)O)NC(C(=O)O)Cc2c1[nH]c1ccccc21` (stereo not given), the growth was 104% (inactive). To `O=C(O)c1ccnc(Br)c1` belongs 107% (inactive); to `COC(=O)c1[nH]c(=O)c(C#N)c(C(=O)OC)c1C(=O)c1ccccc1`, 113% (inactive). The value for `C/C(=N\NC(=O)c1ccccc1N)c1ccccc1O` was 67.5% (inactive); that for `O=C1C=C(Nc2ccc([N+](=O)[O-])cc2)c2ccccc2C1=O` was 72.4% (inactive). The value for `COc1cc(CCN=Cc2ccccc2O)c([N+](=O)[O-])cc1OC` was 101% (inactive).

With `Cc1nc2ccccc2c(C(=O)O)c1O`, the growth was 89% (inactive). For the compound `C=CC(O)CCC` (stereo not given), the growth is 113% (inactive). To `CCCC(=O)c1cc(C)ccc1OC` belongs 111% (inactive); to `Cc1ccc(C(=O)NC2c3ccccc3Oc3ccccc32)cc1`, 75.6% (inactive). Regarding `CCC(C)(O)c1ccc(C)cc1` (stereo not given), the growth was 105% (inactive).

Turning to `COc1cc(-c2ccc(NC(=O)NC3CC3)c(OC)c2)ccc1NC(=O)NC1CC1`, the growth was 68.2% (inactive). The value for `CN(C)C(=O)Oc1cccc([N+](C)(C)C)c1` was 106% (inactive); that for `c1c(-c2cc(C3CC3)[nH]n2)n[nH]c1C1CC1` was 102% (inactive); that for `c1ncc2[nH]cnc2n1` was 93.7% (inactive). The value for `NC(CSC(c1ccccc1)(c1ccccc1)c1ccccc1)C(=O)O` (stereo not given) was 15.9% (inactive); that for `O=c1cc(-c2ccccc2)oc2c1ccc1ccccc12` was 98.8% (inactive); that for `CN(C)c1ccc2oc(=O)c3ccccc3c2c1` was 88.5% (inactive). To `O=[N+]([O-])c1cccc(C(F)(F)F)c1` belongs 103% (inactive); to `CCNc1nc2c(cnn2C)c(=O)[nH]1`, 105% (inactive); to `CCCCCCCCCCC1CO1` (stereo not given), 102% (inactive). As for `O=C(O)C(Cc1ccccc1)C(=O)O`, the growth was 106% (inactive). The value for `CC(=O)Oc1ccc(Br)cc1C(=O)O` was 100% (inactive); that for `CC(=O)CC(=O)N(C)C` was 108% (inactive).

On to `Cc1cc2nc(CC(=O)c3ccccc3)c(=O)[nH]c2cc1C`, for which the growth was 110% (inactive). To `CC1CCCCN1C(=S)Nc1ccc(S(=O)(=O)N2CCCCC2)cc1` (stereo not given) belongs 112% (inactive); to `CC(=O)Nc1ccc(NC(C)=O)c2c1C(=O)c1ccccc1C2=O`, 105% (inactive); to `COCCOCCCl`, 101% (inactive).
